# According to article PMC11006913:
# Substitutions are numbered along the chain they refer to.
# Columns and labels:
# Assay in all cases: PBM; 200 nM protein, PBS
# Conditions in all cases: dsDNA, one strand shown
# [1] = biological target: HOXB6 (Homo sapiens, UniProt P17509 132-218, K202E)
# [2] = biological target: T1, SIX6 (Homo sapiens, UniProt O95475 114-200, L143M)
# T1 sequence: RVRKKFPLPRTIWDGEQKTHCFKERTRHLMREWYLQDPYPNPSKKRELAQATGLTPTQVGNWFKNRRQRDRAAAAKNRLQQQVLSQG
# [3] = biological target: ALX1 (Homo sapiens, UniProt Q15699 118-204, L144V)
# Chain of ALX1 (Homo sapiens, UniProt Q15699 118-204, L144V) (Q15699 118-204 L144V): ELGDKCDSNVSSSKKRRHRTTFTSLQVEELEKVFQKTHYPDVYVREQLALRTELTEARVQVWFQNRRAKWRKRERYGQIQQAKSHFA
# [4] = biological target: ALX1 (Homo sapiens, UniProt Q15699 118-204, L144R)
# Chain of ALX1 (Homo sapiens, UniProt Q15699 118-204, L144R) (Q15699 118-204 L144R): as the sequence (Q15699 118-204 L144V) above, with V27R counted along it
# [5] = biological target: ALX1 (Homo sapiens, UniProt Q15699 118-204)
# Chain of ALX1 (Homo sapiens, UniProt Q15699 118-204) (Q15699 118-204): as the sequence (Q15699 118-204 L144V) above, with V27L counted along it
# [6] = biological target: HOXB6 (Homo sapiens, UniProt P17509 132-218)
# Chain of HOXB6 (Homo sapiens, UniProt P17509 132-218) (P17509 132-218): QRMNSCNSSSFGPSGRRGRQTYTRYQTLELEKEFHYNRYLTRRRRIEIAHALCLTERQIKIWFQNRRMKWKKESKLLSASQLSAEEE
# [7] = biological target: HOXA2 (Homo sapiens, UniProt O43364 129-215, R185T)
# Chain of HOXA2 (Homo sapiens, UniProt O43364 129-215, R185T) (O43364 129-215 R185T): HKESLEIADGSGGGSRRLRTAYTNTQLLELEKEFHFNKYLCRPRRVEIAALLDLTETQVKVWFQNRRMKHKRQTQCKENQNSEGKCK
# [8] = biological target: PITX2 (Homo sapiens, UniProt Q99697 72-157)
# [9] = biological target: HOXA2 (Homo sapiens, UniProt O43364 129-215, R185K)
# Chain of HOXA2 (Homo sapiens, UniProt O43364 129-215, R185K) (O43364 129-215 R185K): as the sequence (O43364 129-215 R185T) above, with T57K counted along it
# [10] = biological target: VAX1 (Homo sapiens, UniProt Q5SQQ9 86-172)
# Chain of VAX1 (Homo sapiens, UniProt Q5SQQ9 86-172) (Q5SQQ9 86-172): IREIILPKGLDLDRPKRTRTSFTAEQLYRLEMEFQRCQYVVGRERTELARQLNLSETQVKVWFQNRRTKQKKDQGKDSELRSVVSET
# [11] = biological target: VAX1 (Homo sapiens, UniProt Q5SQQ9 86-172, T142I)
# Chain of VAX1 (Homo sapiens, UniProt Q5SQQ9 86-172, T142I) (Q5SQQ9 86-172 T142I): as the sequence (Q5SQQ9 86-172) above, with T57I counted along it
# [12] = biological target: HOXA2 (Homo sapiens, UniProt O43364 129-215, Y150S)
# Chain of HOXA2 (Homo sapiens, UniProt O43364 129-215, Y150S) (O43364 129-215 Y150S): as the sequence (O43364 129-215 R185T) above, with Y22S, T57R counted along it
# [13] = biological target: HOXA2 (Homo sapiens, UniProt O43364 129-215)
# Chain of HOXA2 (Homo sapiens, UniProt O43364 129-215) (O43364 129-215): as the sequence (O43364 129-215 R185T) above, with T57R counted along it
# [14] = biological target: VAX1 (Homo sapiens, UniProt Q5SQQ9 86-172, K157R)
# Chain of VAX1 (Homo sapiens, UniProt Q5SQQ9 86-172, K157R) (Q5SQQ9 86-172 K157R): as the sequence (Q5SQQ9 86-172) above, with K72R counted along it
# [15] = biological target: ALX3 (Homo sapiens, UniProt O95076 139-225, N203Q)
# Chain of ALX3 (Homo sapiens, UniProt O95076 139-225, N203Q) (O95076 139-225 N203Q): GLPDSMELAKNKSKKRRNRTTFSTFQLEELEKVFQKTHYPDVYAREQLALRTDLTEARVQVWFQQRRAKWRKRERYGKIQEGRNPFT
# [16] = biological target: ALX3 (Homo sapiens, UniProt O95076 139-225)
# Chain of ALX3 (Homo sapiens, UniProt O95076 139-225) (O95076 139-225): as the sequence (O95076 139-225 N203Q) above, with Q65N counted along it
# [17] = biological target: ALX3 (Homo sapiens, UniProt O95076 139-225, L168Q)
# Chain of ALX3 (Homo sapiens, UniProt O95076 139-225, L168Q) (O95076 139-225 L168Q): as the sequence (O95076 139-225 N203Q) above, with L30Q, Q65N counted along it
# [18] = biological target: ALX3 (Homo sapiens, UniProt O95076 139-225, L168V)
# Chain of ALX3 (Homo sapiens, UniProt O95076 139-225, L168V) (O95076 139-225 L168V): as the sequence (O95076 139-225 N203Q) above, with L30V, Q65N counted along it
# [19] = biological target: ALX3 (Homo sapiens, UniProt O95076 139-225, N203S)
# Chain of ALX3 (Homo sapiens, UniProt O95076 139-225, N203S) (O95076 139-225 N203S): as the sequence (O95076 139-225 N203Q) above, with Q65S counted along it
# [20] = biological target: T2, NKX2-6 (Homo sapiens, UniProt A6NCS4 118-204, R150C)
# T2 sequence: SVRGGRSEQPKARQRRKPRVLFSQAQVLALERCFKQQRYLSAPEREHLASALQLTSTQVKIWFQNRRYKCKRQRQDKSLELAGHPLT
# [21] = biological target: T3, SIX6 (Homo sapiens, UniProt O95475 114-200, L167V)
# T3 sequence: T1 sequence with M30L, L54V
# Chain of HOXB6 (Homo sapiens, UniProt P17509 132-218, K202E) (P17509 132-218 K202E): as the sequence (P17509 132-218) above, with K71E counted along it
sequence,measurement,setting,value
ACATTAAC,binding signal,[1],"10 upbm affinity estimate (log intensity, higher = more binding, comparable within an allelic series)"
ATATCTAC,binding signal,[2],"11 upbm affinity estimate (log intensity, higher = more binding, comparable within an allelic series)"
AGTCCCCC,binding signal,[1],"8.9 upbm affinity estimate (log intensity, higher = more binding, comparable within an allelic series)"
same,binding signal,[3],"6.53 upbm affinity estimate (log intensity, higher = more binding, comparable within an allelic series)"
same,binding signal,[4],"6.37 upbm affinity estimate (log intensity, higher = more binding, comparable within an allelic series)"
same,binding signal,[5],"6.41 upbm affinity estimate (log intensity, higher = more binding, comparable within an allelic series)"
same,binding signal,[6],"8.97 upbm affinity estimate (log intensity, higher = more binding, comparable within an allelic series)"
CGTGGCAG,binding signal,[1],"9.05 upbm affinity estimate (log intensity, higher = more binding, comparable within an allelic series)"
same,binding signal,[7],"7.29 upbm affinity estimate (log intensity, higher = more binding, comparable within an allelic series)"
same,binding signal,[8],"8.07 upbm affinity estimate (log intensity, higher = more binding, comparable within an allelic series)"
same,binding signal,[9],"10.5 upbm affinity estimate (log intensity, higher = more binding, comparable within an allelic series)"
same,binding signal,[10],"7.05 upbm affinity estimate (log intensity, higher = more binding, comparable within an allelic series)"
same,binding signal,[11],"7.33 upbm affinity estimate (log intensity, higher = more binding, comparable within an allelic series)"
same,binding signal,[12],"10.4 upbm affinity estimate (log intensity, higher = more binding, comparable within an allelic series)"
same,binding signal,[13],"7.45 upbm affinity estimate (log intensity, higher = more binding, comparable within an allelic series)"
same,binding signal,[14],"7.05 upbm affinity estimate (log intensity, higher = more binding, comparable within an allelic series)"
same,binding signal,[6],"9.07 upbm affinity estimate (log intensity, higher = more binding, comparable within an allelic series)"
GATGCCCC,binding signal,[1],"9.11 upbm affinity estimate (log intensity, higher = more binding, comparable within an allelic series)"
same,binding signal,[6],"8.96 upbm affinity estimate (log intensity, higher = more binding, comparable within an allelic series)"
TACATTAA,binding signal,[1],"10 upbm affinity estimate (log intensity, higher = more binding, comparable within an allelic series)"
same,binding signal,[15],"8.45 upbm affinity estimate (log intensity, higher = more binding, comparable within an allelic series)"
same,binding signal,[16],"11 upbm affinity estimate (log intensity, higher = more binding, comparable within an allelic series)"
same,binding signal,[17],"9.29 upbm affinity estimate (log intensity, higher = more binding, comparable within an allelic series)"
same,binding signal,[18],"9.07 upbm affinity estimate (log intensity, higher = more binding, comparable within an allelic series)"
same,binding signal,[19],"8.57 upbm affinity estimate (log intensity, higher = more binding, comparable within an allelic series)"
ACGGGCCT,binding signal,[1],"8.87 upbm affinity estimate (log intensity, higher = more binding, comparable within an allelic series)"
same,binding signal,[20],"9.14 upbm affinity estimate (log intensity, higher = more binding, comparable within an allelic series)"
same,binding signal,[6],"8.95 upbm affinity estimate (log intensity, higher = more binding, comparable within an allelic series)"
CGGATATC,binding signal,[2],"10.9 upbm affinity estimate (log intensity, higher = more binding, comparable within an allelic series)"
same,binding signal,[21],"10.8 upbm affinity estimate (log intensity, higher = more binding, comparable within an allelic series)"
GACCGAGC,binding signal,[1],"8.96 upbm affinity estimate (log intensity, higher = more binding, comparable within an allelic series)"
same,binding signal,[3],"6.39 upbm affinity estimate (log intensity, higher = more binding, comparable within an allelic series)"
same,binding signal,[4],"6.24 upbm affinity estimate (log intensity, higher = more binding, comparable within an allelic series)"
same,binding signal,[5],"6.33 upbm affinity estimate (log intensity, higher = more binding, comparable within an allelic series)"
same,binding signal,[6],"8.92 upbm affinity estimate (log intensity, higher = more binding, comparable within an allelic series)"
TAATATTA,binding signal,[1],"10 upbm affinity estimate (log intensity, higher = more binding, comparable within an allelic series)"
same,binding signal,[15],"8.61 upbm affinity estimate (log intensity, higher = more binding, comparable within an allelic series)"
same,binding signal,[19],"8.68 upbm affinity estimate (log intensity, higher = more binding, comparable within an allelic series)"
ACTATTGA,binding signal,[1],"9.51 upbm affinity estimate (log intensity, higher = more binding, comparable within an allelic series)"
same,binding signal,[15],"8.21 upbm affinity estimate (log intensity, higher = more binding, comparable within an allelic series)"
same,binding signal,[16],"9.1 upbm affinity estimate (log intensity, higher = more binding, comparable within an allelic series)"
same,binding signal,[19],"8.3 upbm affinity estimate (log intensity, higher = more binding, comparable within an allelic series)"
same,binding signal,[6],"10.1 upbm affinity estimate (log intensity, higher = more binding, comparable within an allelic series)"
ATAGTATC,binding signal,[2],"11 upbm affinity estimate (log intensity, higher = more binding, comparable within an allelic series)"
GGGCCCCA,binding signal,[1],"8.9 upbm affinity estimate (log intensity, higher = more binding, comparable within an allelic series)"
same,binding signal,[6],"8.9 upbm affinity estimate (log intensity, higher = more binding, comparable within an allelic series)"
TAGAATGA,binding signal,[1],"9.57 upbm affinity estimate (log intensity, higher = more binding, comparable within an allelic series)"
same,binding signal,[6],"10.3 upbm affinity estimate (log intensity, higher = more binding, comparable within an allelic series)"
ACCGTTAA,binding signal,[1],"9.66 upbm affinity estimate (log intensity, higher = more binding, comparable within an allelic series)"
same,binding signal,[6],"10.6 upbm affinity estimate (log intensity, higher = more binding, comparable within an allelic series)"
GGCGGCAC,binding signal,[1],"9.08 upbm affinity estimate (log intensity, higher = more binding, comparable within an allelic series)"
same,binding signal,[6],"9.21 upbm affinity estimate (log intensity, higher = more binding, comparable within an allelic series)"
CCGGCGCA,binding signal,[1],"9.01 upbm affinity estimate (log intensity, higher = more binding, comparable within an allelic series)"
same,binding signal,[6],"9.07 upbm affinity estimate (log intensity, higher = more binding, comparable within an allelic series)"
CCAGCGGA,binding signal,[1],"9.05 upbm affinity estimate (log intensity, higher = more binding, comparable within an allelic series)"
same,binding signal,[6],"8.93 upbm affinity estimate (log intensity, higher = more binding, comparable within an allelic series)"
CTGGTCCC,binding signal,[1],"9.06 upbm affinity estimate (log intensity, higher = more binding, comparable within an allelic series)"
same,binding signal,[6],"9.01 upbm affinity estimate (log intensity, higher = more binding, comparable within an allelic series)"
CCACGGAC,binding signal,[1],"9.01 upbm affinity estimate (log intensity, higher = more binding, comparable within an allelic series)"
same,binding signal,[6],"9.02 upbm affinity estimate (log intensity, higher = more binding, comparable within an allelic series)"
GCTTGCCC,binding signal,[1],"9.05 upbm affinity estimate (log intensity, higher = more binding, comparable within an allelic series)"
same,binding signal,[6],"9.1 upbm affinity estimate (log intensity, higher = more binding, comparable within an allelic series)"
CCGGGGCA,binding signal,[1],"8.98 upbm affinity estimate (log intensity, higher = more binding, comparable within an allelic series)"
same,binding signal,[6],"8.98 upbm affinity estimate (log intensity, higher = more binding, comparable within an allelic series)"
CGGTAGGC,binding signal,[1],"9.06 upbm affinity estimate (log intensity, higher = more binding, comparable within an allelic series)"
same,binding signal,[6],"8.98 upbm affinity estimate (log intensity, higher = more binding, comparable within an allelic series)"
GCCGCCCA,binding signal,[1],"8.98 upbm affinity estimate (log intensity, higher = more binding, comparable within an allelic series)"
same,binding signal,[6],"8.99 upbm affinity estimate (log intensity, higher = more binding, comparable within an allelic series)"
CCAGTCCC,binding signal,[1],"9.1 upbm affinity estimate (log intensity, higher = more binding, comparable within an allelic series)"
same,binding signal,[6],"8.95 upbm affinity estimate (log intensity, higher = more binding, comparable within an allelic series)"
